ROMK mod: modulators of human ROMK potassium channel. P48048. Tet-inducible ROMK, thallium flux fluorescence; actives lie on both sides. B-score at 10 µM. 130,000 compounds, 2% hits. AID 1918;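 active = signal ratio slope over the read window, or its plate-corrected B-score, at least 3 SD from the plate mean, either direction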;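 note: B-score of the F/F0 ratio slope over 7 to 12 s after thallium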
Target sequence (P48048 whole entry, looked up): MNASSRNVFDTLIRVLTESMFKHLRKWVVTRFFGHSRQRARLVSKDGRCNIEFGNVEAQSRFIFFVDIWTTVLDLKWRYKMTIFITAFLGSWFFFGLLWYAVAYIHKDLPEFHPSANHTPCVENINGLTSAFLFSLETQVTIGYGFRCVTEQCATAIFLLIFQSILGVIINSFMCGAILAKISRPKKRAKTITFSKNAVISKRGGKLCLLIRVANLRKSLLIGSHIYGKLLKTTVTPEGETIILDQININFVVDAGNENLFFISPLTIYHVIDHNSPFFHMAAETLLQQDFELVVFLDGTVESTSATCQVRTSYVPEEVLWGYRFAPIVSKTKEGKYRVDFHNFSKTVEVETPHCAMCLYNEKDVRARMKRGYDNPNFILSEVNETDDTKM
WT yeast gro inh: growth inhibition of WT yeast, mitochondrial fusion screen. mitochondrial fusion phenotypic screen, WT strain. inhibition, % at 10 µM. 190,000 compounds, 2.1% hits; in the data active = inhibition above about 58%; tested in S. cerevisiae
m-calpain inh: calpain II (pig) inhibition; purified calpain II, fluorogenic peptide substrate, 30 min; AID 1236; 220,000 compounds, 0.37% hits; inhibition, % at 16 µM;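 active = inhibition above about 50%, limit read from the data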
Lmaj promast: inhibitors of Leishmania major promastigote growth; AID 1063; 200,000 compounds, 9% hits; inhibition, % at 10 µM; Leishmania major promastigotes, resazurin fluorescence viability; in the data active = inhibition above about 50%;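 note: promastigotes grown with compound for 44 hours at 28 °C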
KCC2 mod: modulators of human KCC2 chloride dependent transport; B-score of Tl+ flux slope (higher = more flux/activation; lower = inhibition) at 10 µM; 190,000 compounds, 2.2% hits; KCC2 cells, thallium flux FluoZin-2 fluorescence; AID 1456;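 active = thallium flux slope and its plate-corrected score both differing from the plate sample mean at a set confidence after two filtering rounds, in either direction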;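 note: slope of fluorescence scaled to starting intensity during 10 to 20 s after thallium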
An asterisk follows results filed as active; i = inactive; x = not tested or not shown; ! = a repeat was not active. Rows were chosen to be rich in hits. Some 12% of all compounds tested hit in one or more screens of this group.

SMILES	ROMK mod	WT yeast gro inh	m-calpain inh	Lmaj promast	KCC2 mod
COc1cc(OC)c(-c2nn3c(-c4ccco4)nnc3s2)cc1OC	x	4.2	-328.4	82.3*	-2.46
O=C1/C(=C/c2cccc3ccccc23)CCCc2ccccc21	-0.293	62.8*	10.4	7.9	0.467
Cn1cc(CN2CCN(CCO)CC2)c(-c2ccc(Oc3ccccc3)cc2)n1	-0.202	11.2	8.4	51.0*	1.05
Cc1cc(NC(=O)Cn2cnc3sc(C)c(-c4ccccc4)c3c2=O)no1	-1.1	-1.4	-3.8	-1.0	1.17
CNc1nc(=S)[nH]c2ccccc12	x	x	-6.2	x	0.901
N#CC1=C(SCC(=O)Nc2ccccc2)NC(=O)CC1c1ccc(O)cc1 (stereo not given)	x	16.9	-14.5	-1.4	0.0322
CC(C)(C)c1ccc(S(=O)(=O)Nc2cccc(C3OCCCO3)c2)cc1	-1.62	45.1	2.5	86.1*	-1.19
CCOc1cc(/C=N/Nc2cccc(C(=O)O)c2)ccc1OCC(=O)N1CCCCC1	0.376	-2.2	-45.7	-14.5	0.153
C=C(C)C1CCC(C)=C1CC(C)(C)/C=N\n1cnnc1 (stereo not given)	x	40.1	-7.8	-0.5	-0.408
COCCN1CCN(c2cc(-c3ccccc3)nc3cc(-c4cccc(F)c4)nn23)CC1	0.18	77.1*	-180.6	87.4*	-0.463
Cc1ccc(C2Oc3ccccc3C3=C2C(c2cccs2)n2ncnc2N3)cc1 (stereo not given)	x	-17.8	-94.3	51.0*	1.05
CSc1cccc(NC(=S)N2CCC(N(C)C3CCCCC3)CC2)c1	x	-4.8	-4.0	88.5*	0.553
Cc1ccc(-c2csc3nc4c5ccccc5c(NCCCN5CCOCC5)nn4c(=O)c23)cc1	0.299	75.0*	-284.7	100.6*	0.5
CC1CCc2c(sc3ncn(CC(=O)N4CCCCC4)c(=O)c23)C1 (stereo not given)	-0.834	-6.1	4.9	-3.1	0.522
COc1ccc(C2CC(c3ccccc3)=NN2C(=S)Nc2ccccc2)cc1 (stereo not given)	0.536	14.8	-3.6	36.6	0.694
c1cc2c(cc1-c1[nH]ncc1CN1C[C@H]3CC[C@H]1C3)OCO2	-0.778	0.6	-20.4	8.8	0.158
O=[N+]([O-])c1ccc(COc2ncnc3ccccc23)cc1	-0.444	-7.6	-6.0	-5.9	1.1
CCOc1cc(/C=C2/NC(=O)N(CC(=O)OC)C2=O)ccc1OC	x	-13.9	-32.2	-7.6	0.848
Fc1ccc(CSc2nnc(Cc3sc(-c4ccccc4)nc3-c3ccccc3)o2)cc1	-0.0543	2.7	3.6	2.6	0.51
Cn1cccc1CC(=O)NNC(=S)NC(=O)c1ccc(F)cc1	x	x	14.6	x	1.68
O=C(CSc1ccc2nnc(-c3ccncc3)n2n1)Nc1nccs1	1.4	-13.4	65.1*	-2.5	1.69
CCc1cc2c(=O)n(CCC(C)C)c(=S)[nH]c2s1	9.73*	31.3	5.1	-0.9	72.7*
COc1ccc(Cl)cc1-c1nc(-c2ccc(NC(=O)c3cccs3)cc2)no1	0.00287	0.2	-66.5	65.1*	-0.179
Cc1cc(C)c(S(=O)(=O)N2CCN(C(=O)c3cccs3)CC2)c(C)c1	0.384	7.3	17.5	61.9*	-0.943
O=C(O)CCC(=O)NNC(=O)c1cccc(Br)c1	0.349	-15.8	0.6	59.6*	-0.0222
SMILES	ROMK mod	WT yeast gro inh	m-calpain inh	Lmaj promast	KCC2 mod
O=S1(=O)C=C(SCc2ccccc2)Nc2ccccc21	x	9.2	4.8	22.5	-1.82
O=C(N/N=C/C=C\c1ccco1)c1cccs1	0.743	13.9	8.9	1.9	1.55
CC1CCc2c(sc(NC(=O)COC(=O)c3ccc(O)cc3)c2C#N)C1 (stereo not given)	0.645	96.5*	-103.7	-5.1	2.75
O=C1c2ccccc2C(=O)N1CCCON1C(=O)c2ccccc2C1=O	x	16.8	-10.4	50.3*	-0.461
Cc1cc(C)cc(C(=O)NC(=S)Nc2ccc(Cc3ccncc3)cc2)c1	-0.279	29.5	-0.8	11.2	1.64
Cc1cc(C)c(C#N)c(SCC(=O)C2CC2)n1	x	x	-27.8	x	0.0579
CN(C)CCN(C(=O)/C=C/c1cccs1)c1nc2c(F)cc(F)cc2s1	x	25.7	-2.0	77.0*	0.924
Nc1c2c(nc3ccccc13)N(C1CCCCC1)CC2	-0.925	14.6	-247.2	x	x
CCOC(=O)N1CCN(CCC(=O)Nc2cc(OC)cc(OC)c2)CC1	0.0246	8.0	20.6	51.5*	0.106
COc1ccc(C(=O)Nc2ccccc2C(=O)NCCN2CCOCC2)cc1	-0.0216	8.8	-7.8	-4.6	0.0535
CCN(CC)CCNC(=O)c1ccc(-n2c(C)cc3c2CCCC3=O)cc1	0.0944	4.3	-23.0	32.4	0.812
Cc1cccc(N2CCc3c2nc2ccc(Br)cc2c3N)c1	-0.677	49.1	-150.3	100.4*	-0.103
CCOC(=O)C1CCN(C(=O)CCCCn2c(=O)[nH]c3ccccc3c2=O)CC1	x	-13.8	11.2	-0.7	1.55
COC(=O)CN1C(=S)N(Cc2ccccc2)C(=O)C1CC(=O)Nc1ccc(Br)cc1 (stereo not given)	x	18.2	20.2	88.3*	-0.575
NNC(=O)c1ccc(CN2CCCCC2)o1	x	17.9	0.8	3.6	1.21
CCOc1ccc(C2=C(C=C(C#N)C#N)C(c3ccccc3)c3ccccc3O2)cc1 (stereo not given)	0.733	37.0	6.0	42.1	0.0601
CCOC(=O)N1CCC(NC(=O)c2ccc3c(c2)ncn3C2CCCC2)CC1	-0.419	5.3	76.9*	-1.7	x
COc1cccc(OCC(=O)Nc2cc(Cl)ccc2Oc2ccccc2)c1	0.0255	32.9	8.8	95.4*	0.286
COc1ccc(CCN(C)S(=O)(=O)c2ccc(Cl)nc2)cc1OC	-0.203	4.5	1.1	-4.8	-1.48
Cc1nnc(NC(=O)C2CCN(S(=O)(=O)c3ccc(Cl)cc3)CC2)s1	-0.0992	0.2	19.8	-8.4	-0.0164
O=C(c1cc(-c2ccc(Cl)cc2)n(-c2ccc(Cl)c(Cl)c2)n1)N1CCOCC1	x	65.8*	-5.7	13.7	0.192
O=C(C1CCN(S(=O)(=O)c2cccs2)CC1)N(c1ccccn1)C1CCCCC1	0.247	9.9	-22.0	3.8	-0.184
CC1(C)CC(O)(CCNCc2ccc3c(c2)OCO3)CCO1 (stereo not given)	x	-12.5	-23.9	82.9*	x
Cc1nn(-c2ccccc2)c(C)c1/C=C/C(=O)OCC(=O)Nc1ncc(Cl)cc1Cl	x	-1.1	-25.8	77.8*	-2.79
Fc1ccccc1C1c2cccn2CCN1C(=S)Nc1ccc(Br)cc1 (stereo not given)	-0.738	62.5*	12.7	22.6	0.619
CC[N+](CC)(CC=C(C)C)CC(=O)OC	0.879	-2.2	-28.4	-7.2	0.539
O=C(CNc1cc(S(=O)(=O)N2CCCC2)ccc1OCC(F)(F)F)Nc1cccc(C(F)(F)F)c1	x	-1.6	22.0	95.1*	0.559
O=C(N/N=C1/C(=O)c2cccc3cccc1c23)c1ccc(Cl)cc1	1.09	22.9	-72.0	57.2*	4.81*

High-throughput results as filed in PubChem BioAssay.
